Several values for one entry are separate records, joined by “and”; a condition that tells them apart may be missing. Identical values can stand only once. Inconclusive results are not listed. Activity calls are given as the source filed them. Calls come from the whole dose curve; as a rule, active = well fitted activation curve with a large enough effect; inconclusive = small, poorly fitted or top-dose-only effect; inactive = no such curve, though single readings can be large or run the other way. Non-standard residues stand in square brackets, D forms with d. Residues, ends and D or L forms follow the SMILES beside them. pGlu = O=C1CC[C@@H](C(=O)O)N1

26 compounds from PubChem BioAssay (NCATS) can be followed below.
Potency is the fitted concentration of half-maximal effect.

Sequence of Cellular tumor antigen p53 (Homo sapiens) (P04637 whole entry, looked up): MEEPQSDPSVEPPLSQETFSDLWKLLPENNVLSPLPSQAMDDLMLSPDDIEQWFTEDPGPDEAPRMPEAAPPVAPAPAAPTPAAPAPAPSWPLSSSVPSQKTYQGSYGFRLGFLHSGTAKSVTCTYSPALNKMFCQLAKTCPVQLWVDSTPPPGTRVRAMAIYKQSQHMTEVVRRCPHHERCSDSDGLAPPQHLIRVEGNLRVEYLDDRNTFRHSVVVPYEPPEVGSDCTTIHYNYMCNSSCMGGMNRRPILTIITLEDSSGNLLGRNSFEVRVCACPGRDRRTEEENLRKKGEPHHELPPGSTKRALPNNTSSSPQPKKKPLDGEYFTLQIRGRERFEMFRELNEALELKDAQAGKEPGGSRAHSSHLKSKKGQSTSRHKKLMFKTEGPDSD

This assay concerns the target Cellular tumor antigen p53 (Homo sapiens) (UniProt P04637). Put plainly: Primary qHTS for small molecule compounds that upregulate eGFP-tagged delta133p53alpha (in N-terminal) cells. (AID 2060322).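 For activation: cells pre-induced with doxycycline then dosed without doxycycline; series mostly up to about 56 µM; 0% = DMSO vehicle and 100% = reference activator.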 Note: nearly all actives have a fitted effect of over 75% in size. The note with it: NCI-H358 eGFP-delta133p53alpha fluorescence, 24 h; activation: hits give high values. The procedure, abridged:
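NCI-H358 cells pre-induced 24 h with 10 ng/ml doxycycline for eGFP-delta133p53alpha, plated dox-free and exposed 24 h at 37C to titrated compounds. Fixed, Hoechst-stained; gated GFP peak intensity by laser scanning cytometry, normalized to DMSO (0%) and 57.5 uM 5-azacytidine (100%).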
A general note: qHTS replaces the single test concentration by a dilution series.
`O=P(O)(O)OCC(O)CO` (stereo unspecified): the activation is -9.21% (inactive). Regarding `C/C=C/c1ccc(O)c(OC)c1`, the activation was -0.837% (inactive). On the same count and under the same terms, under `Cc1ccc2c(c1)c1c3n2CCNC3CCC1` (stereo unspecified) stands -0.837% (inactive). For the compound `CCOC(=O)[C@H](CCc1ccccc1)N[C@@H](C)C(=O)N1[C@@H](C(=O)O)C[C@H]2CCC[C@@H]21`, the activation is 0.313% (inactive). Regarding `CO[C@@H]1[C@@H](OC)[C@H](C)[C@@](O)(CC(=O)O)O[C@H]1[C@H](C)[C@H]1O[C@@]2(CC[C@@](C)([C@H]3CC[C@@](C)([C@@H]4O[C@@H]([C@H]5O[C@](C)(O)[C@H](C)C[C@@H]5C)C[C@@H]4OC4C[C@H](OC)[C@@H](OC)[C@H](C)O4)O3)O2)C[C@H](O)[C@H]1C` (stereo partly specified), the Potency is 8.71 µM (active).

As for `Cc1cnc(NS(=O)(=O)c2ccc(N)cc2)nc1`, the activation is 2.82% (inactive). For `O=C(O)c1cn(C2CC2)c2cc(Cl)c(F)cc2c1=O`, the activation is 11.9% (inactive).

Take `Oc1ccccc1`: the activation was -1.69% (inactive). Still for that read-out and setting: under `Cc1nc2n(c(=O)c1CCN1CCC(c3noc4cc(F)ccc34)CC1)CCCC2` stands 2.45% (inactive) and 8.37% (inactive). With `CS[C@H]1SC[C@@H]2C(=O)N(C)[C@H](C(C)C)C(=O)OC[C@H](NC(=O)c3cnc4ccccc4n3)C(=O)N[C@H](C)C(=O)N(C)[C@@H]1C(=O)N(C)[C@H](C(C)C)C(=O)OC[C@H](NC(=O)c1cnc3ccccc3n1)C(=O)N[C@H](C)C(=O)N2C`, the Potency is 0.0343 µM (active). Consider `CCNC(=O)[C@@H]1CCCN1C(=O)[C@H](CCCN=C(N)N)NC(=O)[C@H](CC(C)C)NC(=O)CNC(=O)[C@H](Cc1ccc(O)cc1)NC(=O)[C@H](CO)NC(=O)[C@H](Cc1c[nH]c2ccccc12)NC(=O)[C@H](Cc1cnc[nH]1)NC(=O)[C@@H]1CCC(=O)N1` ([pGlu]HWSYGLRP-NHEt), for which the activation was 5.86% (inactive). `CCCCCC[C@@H](CCC)C(=O)O`: the activation is -13.4% (inactive). Turning to `C/C=C1/[C@H](O[C@@H]2O[C@H](CO)[C@@H](O)[C@H](O)[C@H]2O)OC=C(C(=O)OC)[C@H]1CC(=O)O[C@@H]1O[C@H](CO)[C@@H](O)[C@H](O)[C@H]1O`, the activation is -32.8% (inactive). For the compound `O=C1NC(=O)C(c2c[nH]c3ccccc23)=C1c1c[nH]c2ccccc12`, the Potency is 27.3 µM (active). `O=C1c2ccccc2S(=O)(=O)N1CCCCN1CCN(c2ncccn2)CC1`: the activation was 13.4% (inactive). As to `C[C@H]1[C@H](NC(=O)C(=NOC(C)(C)C(=O)O)c2csc(N)n2)C(=O)N1S(=O)(=O)O`, the activation was -31.5% (inactive).

Turning to `Cn1cc(C=CC(=O)c2cccc(F)c2)cc1C=CC(=O)NO`, the Potency was 38.5 µM (active). Regarding `C[C@@H](O)[C@H](N)C(=O)O`, the activation was -18.4% (inactive).

For `Nc1ccccc1N`, the Potency is 17.8 µM (active).

In the case of `O=S(c1cc(Cl)cc(Cl)c1O)c1cc(Cl)cc(Cl)c1O`, the activation was -0.565% (inactive). As to `NC[C@H]1O[C@H](O[C@H]2[C@H](O[C@@H]3O[C@H](CO)[C@@H](O)[C@H]3O)C(O)[C@H](N)C[C@@H]2N)[C@H](N)[C@@H](O)[C@@H]1O` (stereo partly specified), the activation was 0% (inactive). On to `CCCCCCc1ccc(O)cc1O`, for which the activation is 3.35% (inactive). Regarding `COc1c(N2C[C@@H]3CCCN[C@@H]3C2)c(F)cc2c(=O)c(C(=O)O)cn(C3CC3)c12`, the activation is 4.18% (inactive).

Consider `CN[C@H]1[C@@H](O)[C@@H]2O[C@@H]3O[C@H](C)CC(=O)[C@]3(O)O[C@@H]2[C@@H](NC)[C@H]1O`, for which the activation was -7.34% (inactive).

As to `CC(C)n1c(/C=C/[C@@H](O)C[C@@H](O)CC(=O)O)c(-c2ccc(F)cc2)c2ccccc21`, the activation is -1.69% (inactive). Regarding `CC(=O)N[C@@H](CCC(N)=O)C(=O)O`, the activation is -8.37% (inactive).
